Results taken from PubChem BioAssay AID808 (Columbia University Molecular Screening Center, 2007).
Hit rate of the full screen: of about 93,000 compounds, about 180 (0.19%) were called active.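 How the source made its calls: active means activation above the screen mean plus 3 SD, with well images confirming the hit on visual review (cut at about 28% in these data, passing the limit was not always enough); inconclusive means activation above that limit but images do not confirm it; inactive means activation not above that limit.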 The sample as a whole holds a higher share of actives than the screen did.

assay: enhancers of endothelial VCAM-1 upregulation by TNFa – imaging, HUVEC, TNFa stimulus, immunofluorescence, primary screen (AID 808); conditions: HUVEC TNFa-stimulated VCAM-1 immunofluorescence, high-content imaging; at 2 µM; hits give high values; scaled per plate to unstimulated/TNFa-only wells;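 further: signal is the number of cytoplasmic VCAM-1 stained grains per positive cell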

activation, inactive:
CCN(CC)C(=O)CSC1c2ccccc2C(=O)N1c1ccccc1 (configuration not stated) -7.1%
O=C(COC(=O)c1ccc(S(=O)(=O)N2CCc3ccccc3C2)cc1)NC(=O)NCc1ccco1 -0.5%
COc1cccc(OCc2cc(/C=N/NC(=O)c3nc(Cl)c(Cl)c(N)c3Cl)ccc2OC)c1 -6.7%
NNC(=O)C1CCCn2c1nc1sc3c(c1c2=O)CCCC3 (configuration not stated) -4.7%
COc1ccccc1NC(=O)CSc1nnc(Cn2nnc(-c3ccccc3)n2)n1-c1ccccc1 11.3%
CC(=O)c1ccc(OCCN2CCOCC2)cc1 -16.7%
O=C(Nc1ncc2c(n1)CC(c1ccco1)CC2=O)c1ccc(Cl)cc1 (configuration not stated) -91.4%
Nc1nonc1-c1noc(-c2ccc(Br)o2)n1 9.6%
CCOc1ccccc1Nc1nnc(SCc2ccc(C(=O)OC)o2)s1 -4.9%
O=C(OCC(=O)N1CCCC1)c1ccco1 -4.1%
COc1ccc2c(c1)C=CC1(O2)N(CCO)c2ccccc2C1(C)C (configuration not stated) 1.4%
CC1(C)Cc2cccc(OCC(N)=O)c2O1 -5.6%
COc1cccc(C(=O)Nc2ccc(NC(=O)c3ccco3)cn2)c1 8.2%
O=C(c1ccc(Cl)cc1)c1ccc(OCC(O)CN2CCCCC2)cc1 (configuration not stated) -0.9%
CN(C)S(=O)(=O)c1ccc(N2CCCC2)c(C(=O)NCc2ccccc2)c1 -5.1%
O=C(Cc1ccc(-n2c(=O)[nH]c3ccccc3c2=O)cc1)N1CCN(c2cccc(Cl)c2)CC1 -1.2%
Cc1ccc(OCC(=O)Nc2cccc3c2CCCC3)cc1C -1.7%
CCC(CC)c1nnc(NS(=O)(=O)Cc2ccccc2)s1 11.2%
COc1ccc(OC)c(NC(=O)CCN2CCC(C)CC2)c1 1.4%
CSc1ccc(Cl)c(C(=O)OCC(=O)N2CC(C)OC(C)C2)c1 (configuration not stated) 4.1%
Oc1ccc2nc(Cc3ccccc3)[nH]c2c1 5.6%
COc1ccc(-c2cc(C(F)(F)F)nc(SCCC(=O)NCc3ccco3)n2)cc1 -32.5%
O=C(CSc1nc2ccccc2o1)N1CCN(c2ccc(Cl)cc2)CC1 6.9%
Cc1ccc(S(=O)(=O)N(CC(=O)NCCSC2CCCCC2)c2ccccc2F)cc1 8.5%
Cc1cnc(NC(=O)CSc2nnc(-c3ccccc3)n2Cc2ccccc2)s1 -2%

activation, active:
CCN(CC(=O)Nc1ccc2c(c1)OCCO2)Cc1cc(=O)oc2cc(C)c(C)cc12 54.4%
CC1=NN(C(C)C)C(=O)C1 25%
